We go through 39 compounds from PubChem BioAssay (EPA / NIEHS).

Broadly, the AC50 is the midpoint of the concentration-response curve, whichever way the signal moves.

Structures are written as SMILES. Some compounds were tested as several samples or in several runs, with calls that do not always agree. Activity calls are given as the source filed them. Rule for the calls: active = hit-call score of the fitted dose curve at least 0.9, where 1 is the maximum; inactive = score below 0.9.

A short description of this experiment: ATG_GATA_CIS: Attagene CIS-FACTORIAL HepG2 Assay for human GATA Binding Protein (AID 2282944). The following applies: HepG2 GATA cis-element reporter, Attagene multiplex mRNA; actives raise or lower the signal. As for the experimental part:
ATG_CIS is a cell-based, multiplexed-readout assay that uses HepG2, a human liver cell line, with measurements taken at 24 hours after chemical dosing in a 24-well plate.ATG_GATA_CIS is one of 52 assay component(s) measured or calculated from the ATG_CIS assay. It is designed to make measurements of mRNA induction, a form of inducible reporter, as detected with fluorescence intensity signals by Reverse transcription polymerase chain reaction (RT-PCR) and Capillary electrophoresis technology.Data from the assay component ATG_GATA_CIS was analyzed into 1 assay endpoint. This assay endpoint, ATG_GATA_CIS, was analyzed with bidirectional fitting relative to DMSO as the negative control and baseline of activity. Using a type of inducible reporter, measures of mRNA for gain or loss-of-signal activity can be used to understand the reporter gene at the transcription factor-level as they relate to the gene GATA1. Furthermore, this assay endpoint can be referred to as a primary readout, because this assay has produced multiple assay endpoints where this one serves a reporter gene function. To generalize the intended target to other relatable targets, this assay endpoint is annotated to the dna binding intended target family, where the subfamily is GATA proteins.
Human liver HepG2 cells are transiently transfected with multiple reporter transcription units (MRTUs) in 6-well plates using FuGene 6 reagent (Roche; 3 ml FuGene/1 mg DNA). The MRTU constructs are regulated by a cis-regulating element (promoter). […] A major difference between the CIS and TRANS system is that in CIS activities of endogenous TFs are measured, whereas the TRANS assay evaluates changes in activities of exogenous, chimeric NR-Gal4 proteins. […] At the end of 24 hour incubation, total RNA was isolated using TriZol reagent (Invitrogen). The isolated RNA is then reverse-transcribed using oligo(dT) primer and Mo-MLV reverse transcriptase (Invitrogen) with DNAse I (Ambion) treatment for 30 min. The one-tenth of the produced cDNA was amplified by PCR using Taq DNA polymerase (Invitrogen) and two reporter sequence-specific primers. The PCR products were fluorescently labeled by primer extension with 6-arboxyfluorescein (6-FAM) 5'-labeled reporter sequence-specific primer (2 min at 95 C, 20 s at 68 C and 10 min at 72 C) and these products were digested with 5U of HpaI (New England Biolabs) for 2h at 37 C. The fragments were purified using Qiaquick PCR columns (Qiagen), analyzed on an ABI 3130xL genetic analyzer (Applied Biosystems) with peak positions identified by using a set of X-rhodamine (ROX)-labeled MapMarker1000 molecular weight standards (BioVentures). The raw capillary electrophoresis data was processed using Attagraph software (Attagene).
Consider `N#CSCSc1nc2ccccc2s1`, for which the result was inactive.

With `COC(=O)c1cccc(C)c1S(=O)(=O)NC(=O)Nc1nc(OCC(F)(F)F)nc(N(C)C)n1`, the call was inactive.

On to `Cc1nn(C)c(Oc2ccccc2)c1C=NOCc1ccc(C(=O)OC(C)(C)C)cc1`, for which the compound was classed as inactive.

In the case of `CCCCCOC(=O)COc1cc(N2C(=O)C3=C(CCCC3)C2=O)c(F)cc1Cl`, the result was inactive.

With `COc1c(Cl)ccc(Cl)c1C(=O)O`, the compound was classed as inactive.

Consider `CCC(O)=C1C(=O)CC(C(=O)O)CC1=O` (stereo not given), for which the result was inactive.

Take `CCCCOC(=O)[C@@H](C)Oc1ccc(Oc2ccc(C(F)(F)F)cn2)cc1`: the compound was called inactive.

For `CCOC(=O)[C@H](C)Oc1ccc(Oc2nc3ccc(Cl)cc3o2)cc1`, the outcome was inactive.

For the compound `CC(C)(C)[C@@H](O)[C@@H](Cc1ccc(Cl)cc1)n1cncn1`, the result was inactive.

With `CCCN(CCC)C(=O)SCC`, the result was inactive.

On to `C#C[C@]1(O)CC[C@H]2[C@@H]3CCC4=CC(=O)CC[C@@H]4[C@H]3CC[C@@]21CC`, for which the call was inactive.

Turning to `CCOC(=O)C(C)Oc1ccc(Oc2nc3ccc(Cl)cc3o2)cc1` (stereo not given), the compound was called inactive.

With `C[C@]12C[C@H](O)[C@H]3[C@@H](CCC4=CC(=O)CC[C@@]43C)[C@@H]1CC[C@@H]2C(=O)CO`, the compound was classed as inactive.

Take `S=C(S)NCCNC(=S)S.[Mn+2].[S-]C([S-])=NCCN=C([S-])[S-].[Zn+2]`: the call was inactive.

Turning to `CCC(C)OC(=O)N1CCCCC1CCO` (stereo not given), the call was inactive.

As to `CCCOC(=O)NCCCN(C)C`, the compound was classed as inactive.

On to `COC(=O)CSc1cc(N=c2sc(=O)n3n2CCCC3)c(F)cc1Cl`, for which the compound was called inactive.

`CCOC(=O)c1ccc(O)cc1`: the call was inactive.

With `CCCCC(CC)COC(=O)c1ccccc1C(=O)O` (stereo not given), the outcome was inactive.

With `CCN(CC)C(=O)c1cccc(C)c1`, the compound was classed as inactive.

For `CCOC(=O)C(C)Oc1ccc(Oc2cnc3cc(Cl)ccc3n2)cc1` (stereo not given), the call was inactive.

As to `CC(=O)[C@H]1CC[C@H]2[C@@H]3CCC4=CC(=O)CC[C@]4(C)[C@H]3CC[C@]12C`, the compound was called inactive and the AC50 is 152 µM (active).

As to `O=C(c1ccc(O)cc1O)c1ccc(O)cc1O`, the call was inactive.

`CC(C)(c1ccc(O)cc1)c1ccc(O)cc1`: the result was inactive.

In the case of `CC1(C)C(C=C(Cl)Cl)C1C(=O)OCc1cccc(Oc2ccccc2)c1` (stereo not given), the result was inactive.

Consider `O=C(c1ccccc1)C1CCCCC1`, for which the compound was called inactive.

Take `c1ccc(Nc2ccccc2)cc1`: the call was inactive.

For the compound `CCCN(CCC)c1c([N+](=O)[O-])cc(C(F)(F)F)c(N)c1[N+](=O)[O-]`, the compound was classed as inactive.

For `COC(=O)c1ccccc1C(=O)O`, the outcome was inactive.

As for `COc1nc(C)nc(NC(=O)NS(=O)(=O)c2ccccc2OCCCl)n1`, the compound was called inactive.

In the case of `CN(C)C(=O)Nc1ccc(Cl)c(Cl)c1`, the compound was called inactive.

On to `CCCCOC(=O)C(C)Oc1ccc(Oc2ccc(C(F)(F)F)cn2)cc1` (stereo not given), for which the result was inactive.

As to `CCCOC(=O)c1ccc(C(=O)OCCC)nc1`, the compound was called inactive.

`CCNc1nc(N)nc(Cl)n1`: the compound was classed as inactive.

`COC(=O)c1ccc(CNS(C)(=O)=O)cc1S(=O)(=O)NC(=O)Nc1nc(OC)cc(OC)n1`: the compound was classed as inactive.

For the compound `C=CCOC(Cn1ccnc1)c1ccc(Cl)cc1Cl` (stereo not given), the compound was classed as inactive.

For the compound `CCN(Cc1c(F)cccc1Cl)c1c([N+](=O)[O-])cc(C(F)(F)F)cc1[N+](=O)[O-]`, the compound was classed as inactive.

In the case of `C[C@]12CC[C@@H]3c4ccc(O)cc4C[C@@H](CCCCCCCCCS(=O)CCCC(F)(F)C(F)(F)F)[C@H]3[C@@H]1CC[C@@H]2O` (stereo not given in full), the compound was called inactive.

Take `COC(=O)c1c(Cl)nn(C)c1S(=O)(=O)NC(=O)Nc1nc(OC)cc(OC)n1`: the outcome was inactive.
